Structures are written as SMILES. About 83,000 compounds went through this panel and 20% of them were active in at least one assay; those are over-represented in the sample as a whole.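 A percent growth of 40 corresponds to 60% growth inhibition; 0 means no net growth; -100 means all cells died. Active threshold: below 10.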 Calls of active or inactive are those of the source.

This is an account of results in PubChem BioAssay (NCI).

This assay concerns KM12 colon. The experiment in a line: NCI-60 one-dose screen, 48 h (100 = growth as untreated, 0 = no growth, -100 = all killed). The conditions noted are these: 10 µM.
Regarding `COc1cc(-c2nc3cc(Cl)c(Cl)cc3[nH]2)ccc1OCC(=O)NN`, the growth was 64.6% (inactive).

Take `CC1(C)Cc2c(cn(Cc3ccccc3)c2-c2ccccc2)-c2oncc21`: the growth is 105% (inactive).

Consider `CCOc1ccc(-n2cc(-c3ccc(N(C)C)cc3)[n+]3c2CCCCC3)cc1`, for which the growth was 14.3% (inactive).

For the compound `O=C(COCc1c(-c2ccccc2)no[n+]1[O-])Nc1nc(-c2ccc(Cl)cc2)cs1`, the growth is 101% (inactive).

Turning to `CCN(Cc1ccccc1)C1CCN(Cc2cc(Br)ccc2O)CC1`, the growth is 51.3% (inactive).

As for `COCc1cc2c(cc1Br)OCO2`, the growth was 104% (inactive).

Turning to `COc1cc(/C=C/C(=O)c2cc(-c3ccc(C(F)(F)F)cc3)ccc2O)cc(OC)c1OC`, the growth was 69.2% (inactive).

On to `Cc1cc(C#Cc2ccccc2)ccc1-n1c(/C=C/c2cc(O)ccc2O)nc2ccccc2c1=O`, for which the growth is -5.21% (active).

Regarding `COc1cc(-c2nc3ccc(C)cc3[nH]2)ccc1OCC(=O)N=Nc1c(O)[nH]c2ccccc12`, the growth was -79.4% (active).

Regarding `COc1cc(-c2nc(-c3nnc(-c4cccnc4)o3)c3ccccn23)cc(OC)c1OC`, the growth was 100% (inactive).

Consider `COc1cccc(C2(C)Nc3ccccc3-c3nc4ccccc4n32)c1` (configuration not stated), for which the growth was 108% (inactive).

Regarding `COc1cc(CSc2nc3ccc(Cl)cc3c(=O)n2Cc2ccccc2)cc(OC)c1OC`, the growth is 23.7% (inactive).

As to `CC(C)c1[nH]nc2c(NCc3ccc(-c4ccccn4)cc3)nc(SCCN(C)C)nc12`, the growth was 8.47% (active).

For `OC(CNC1CCCC1)Cn1c2ccccc2c2ccccc21` (configuration not stated), the growth was 21.6% (inactive).

Turning to `O=c1cc(CSc2nnc(-c3ccccc3)n2-c2ccc(F)cc2)c2ccc3ccccc3c2o1`, the growth was 95.8% (inactive).

Turning to `CC[C@@]1(C(N)=O)CC2C=CC1C2` (some centres not stated), the growth was 119% (inactive).

Take `CCCCOCC(=O)NC(NP(=O)(N(C)C)N(C)C)C(Cl)(Cl)Cl` (configuration not stated): the growth was 133% (inactive).

Regarding `COc1ccccc1S(=O)(=O)Nc1ccc2c(c1)CN(C)C(=O)N2`, the growth was 45% (inactive).

`O=C1CC(c2cccc(-c3cccnc3)c2)=Nc2ccc(Br)cc2N1`: the growth was 49.4% (inactive).

As to `N#Cc1c2c([nH]c(=O)c1C(N)=O)CCCCC2`, the growth is 106% (inactive).

On to `CCOC(=O)C(CCC1=NC(C)(C)CC(C)O1)C(=O)OCC` (configuration not stated), for which the growth is 94.4% (inactive).

`COc1cc(Nc2ccnc(N3CCN(c4ccnc5cc(Cl)ccc45)CC3)n2)cc(OC)c1`: the growth was 8.26% (active).

Consider `CS(=O)(=O)Nc1ccc(OCc2nnc(-c3ccc(Cl)cc3)o2)c(F)c1`, for which the growth was 98.6% (inactive).

Consider `COc1cc(C2CC(=O)Nc3c2c(C)nn3-c2nc3ccccc3[nH]2)cc(OC)c1O` (configuration not stated), for which the growth was 45.7% (inactive).

Consider `CCCCCCN=C(N)CCCCCCCCCCC(N)=NCCCCCC`, for which the growth was 34.8% (inactive).

Turning to `COc1ccc(-c2ccc(-c3ccc(C(=N)N)c(F)c3)s2)cc1`, the growth was -94.9% (active).

Consider `Oc1ccccc1-c1nnc(Cn2c(Cc3cccc4ccccc34)nc3ccccc32)o1`, for which the growth was 98.8% (inactive).

As to `FC(F)(F)c1ccc(-c2nc(-c3nc4cc(Cl)c(Cl)cc4[nH]3)c3ccccn23)cc1`, the growth was 52.8% (inactive).

Regarding `CC(=O)Nc1ccc(Sc2ccc(NC(C)=O)cc2)cc1`, the growth was 96.5% (inactive).

For `CNC(=O)c1cc(Oc2ccc(NC(=O)Nc3ccc(Cl)c(OC(C)C)c3)c(F)c2)ccn1`, the growth is 24.4% (inactive).

As for `c1ccc(OCCC[P+](c2ccccc2)(c2ccccc2)c2ccccc2)cc1`, the growth was 6.18% (active).

For `CN(C)c1ccc2c(c1)OC(N)=C(C#N)C2c1ccc2c(c1)CCCN2C` (configuration not stated), the growth was 23.1% (inactive).

As to `CCOC(=O)Nc1ccc2c(c1)C(=O)N(CCOC)c1ccccc1O2`, the growth is 23% (inactive).

`COc1cccc2c1O/C(=C\c1ncc([N+](=O)[O-])n1C)C2=O`: the growth was -50.6% (active).

For the compound `O=C1/C(=C/c2ccc(O)cc2O)N=C2SCCCN12`, the growth was 91.3% (inactive).

Turning to `O=S(=O)(NC1c2ccccc2Oc2ccccc21)c1cc(Cl)ccc1Cl`, the growth is 102% (inactive).

Take `CCCCN(CCCC)c1ccc(C(=NC(C)CCCN(CC)CC)c2ccc(N(C)C)cc2)cc1` (configuration not stated): the growth is -14.3% (active).
